PubChem BioAssay (NCI)
Compounds without any hit were thinned out: in the full panel of roughly 83,000, 20% have a hit.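 Cell lines were cultured in 96-well plates, exposed to a single compound concentration, and assessed for percent growth 48 hours later.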 Values without a mark were called inactive. Calls of active or inactive are those of the source. The calls were made as follows: active = growth percent below 10; inactive = the rest.

Key:
Assay in all cases: NCI-60 one-dose screen, 48 h (100 = growth as untreated, 0 = no growth, -100 = all killed)
Conditions in all cases: 10 µM unless noted
DU-145 prostate = tested on: DU-145 prostate
K-562 leukemia = tested on: K-562 leukemia
MALME-3M melanoma = tested on: MALME-3M melanoma
MDA-MB-231 breast = tested on: MDA-MB-231 breast
RXF 393 renal = tested on: RXF 393 renal
SF-268 CNS = tested on: SF-268 CNS
SF-295 CNS = tested on: SF-295 CNS
SF-539 CNS = tested on: SF-539 CNS
UACC-257 melanoma = tested on: UACC-257 melanoma
M14 melanoma = tested on: M14 melanoma

Compound | growth (DU-145 prostate) | growth (K-562 leukemia) | growth (MALME-3M melanoma) | growth (MDA-MB-231 breast) | growth (RXF 393 renal) | growth (SF-268 CNS) | growth (SF-295 CNS) | growth (SF-539 CNS) | growth (UACC-257 melanoma) | growth (M14 melanoma)
Nc1[nH]n2cc(-c3ccc(F)cc3)nc2c1N=Nc1ccc(S(N)(=O)=O)cc1 | 70.2% | 90.1% | 58.4% | 74.8% | 60.4% | 76.7% | 98.2% | 72.5% | 99.6% | 64.6%
CN1CCN(Cc2ccc(NC(=O)c3cncc(C#Cc4cnc(N)c5ccc(F)cc45)c3)cc2C(F)(F)F)CC1 | 4.11% (active) | -63.7% (active) | -17.2% (active) | -58.2% (active) | -3.82% (active) | 29.6% | 28.2% | -3.72% (active) | 47.5% | -0.651% (active)
COc1ccc(/C=C(/c2ccccc2)[N+](=O)[O-])c(OC)c1 | 38.6% | 6.07% (active) | -27% (active) | 12.1% | -67.8% (active) | 14.3% | 9.19% (active) | -48.5% (active) | 10.4% | 5.14% (active)
S=c1nc2oc(-c3ccccc3)c(-c3ccccc3)c2c(/N=C\c2ccco2)[nH]1 | 100% | 89.3% | 99.3% | 98.5% | 99.3% | 90.2% | 94.3% | 95.8% | 105% | 103%
Nc1nc(N)c2c(n1)NC(c1ccc(Cl)cc1)C1CCc3ccccc3C1=N2 (stereo not given) | 64.1% | 31% | 19.6% | 76.8% | 83.3% | 72.3% | 20.7% | 54.3% | 58.2% | 70.4%
COc1cnc2c(c1)C(=O)c1c-2n(CCCCl)c(=O)c2ccncc12 | 76% | 38.7% | 103% | 81.4% | 81% | 57.6% | 36.6% | 56.1% | 70% | 67.5%
Cn1cc(-c2csc(-c3c[nH]c4ccc(F)cc34)n2)c2ccnc(Cl)c21 | 51.2% | 53.3% | 121% | 60.9% | 67.8% | 92% | 85% | 68.9% | 39.3% | 57.4%
CCC1S/C(=N\N=C(\C)c2cc3cc(Cl)ccc3o2)N(c2ccccc2)C1=O (stereo not given) | 131% | 92.2% | -3.03% (active) | 89.4% | 131% | 108% | 103% | 122% | 154% | 61.5%
CN(C)c1ccc(/C=C(\C#N)c2cc3ccccc3[nH]2)cc1 | 24.5% | 14% | 63.9% | 31.9% | 28.9% | 39.8% | 8.98% (active) | 6.06% (active) | 57.1% | 9.05% (active)
CSc1nn2c(-c3ccc4ccccc4c3)ccnc2c1C#N | 43% | 11.1% | 10.1% | 27.3% | 19% | 45.3% | 8.45% (active) | 26.3% | 63% | 5.19% (active)
COc1ccc(C(=O)Cn2c(C(=O)c3ccc(Cl)cc3)nc3ccccc32)cc1 | 98.3% | 45.7% | 70.7% | 65.5% | 14.2% | 66.7% | 51.8% | 91% | 70.8% | 14.8%
COc1ccc(/C=C/c2c(C(=O)/C=C/c3ccccc3)c(C)nc3ccccc23)cc1 | 5.61% (active) | 6.28% (active) | 17.8% | 31.3% | -23% (active) | 45.3% | 22.1% | -39.5% (active) | 8.08% (active) | 15.3%
